Test results taken from article PMC7862700, “An all-to-all approach to the identification of sequence-specific readers for epigenetic DNA modifications on cytosine”.

Key:
Assay in all cases: DAPPL (digital affinity profiling via proximity ligation, sequencing); 10 mM Tris-HCl pH 7.5, 50 mM NaCl, 1 mM DTT, 4% glycerol, room temperature, 30 min; GST-TFs on glutathione beads, 16-mer random dsDNA library, 0.1% formaldehyde crosslink after washing; high values mean tight binding
Conditions in all cases: protein: recombinant; tags: N-terminal GST; dsDNA, one strand shown
ERF = molecular target: T1, ERF (Homo sapiens, UniProt P50548 1-548)
T1 sequence: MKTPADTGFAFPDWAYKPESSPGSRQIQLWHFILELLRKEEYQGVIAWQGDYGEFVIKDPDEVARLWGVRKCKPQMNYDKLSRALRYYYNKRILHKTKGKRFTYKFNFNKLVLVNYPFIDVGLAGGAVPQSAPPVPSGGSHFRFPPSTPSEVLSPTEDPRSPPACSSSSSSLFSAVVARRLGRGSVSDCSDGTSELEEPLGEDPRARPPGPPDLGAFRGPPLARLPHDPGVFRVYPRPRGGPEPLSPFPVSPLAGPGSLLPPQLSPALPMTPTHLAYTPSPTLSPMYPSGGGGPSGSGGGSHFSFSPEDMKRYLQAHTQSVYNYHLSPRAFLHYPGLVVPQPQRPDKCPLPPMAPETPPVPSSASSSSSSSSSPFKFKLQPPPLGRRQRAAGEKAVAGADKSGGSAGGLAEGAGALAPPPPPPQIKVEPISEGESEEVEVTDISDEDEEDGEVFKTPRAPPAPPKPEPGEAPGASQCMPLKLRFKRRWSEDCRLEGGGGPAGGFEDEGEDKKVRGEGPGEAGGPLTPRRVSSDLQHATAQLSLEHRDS
Outline: (§1)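 Sequencing on an Illumina NextSeq500 followed washing, crosslinking with 0.1% formaldehyde, proximity ligation (BsaI/T4 ligase, 1 h, 37 °C) and PCR amplification of pools that had been incubated for 30 min at room temperature with 200 nmole of a random double-stranded 16-mer DNA library in Tris/NaCl/DTT/glycerol buffer. Each pool held DNA-barcoded human transcription factors, expressed in yeast as GST fusions and captured on glutathione beads, plus a tag-only sample. Binding signal is a hexamer's read frequency for a factor divided by its frequency in the tag-only sample.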

ETV3L = molecular target: T2, ETV3L (Homo sapiens, UniProt Q6ZN32 1-361)
T2 sequence: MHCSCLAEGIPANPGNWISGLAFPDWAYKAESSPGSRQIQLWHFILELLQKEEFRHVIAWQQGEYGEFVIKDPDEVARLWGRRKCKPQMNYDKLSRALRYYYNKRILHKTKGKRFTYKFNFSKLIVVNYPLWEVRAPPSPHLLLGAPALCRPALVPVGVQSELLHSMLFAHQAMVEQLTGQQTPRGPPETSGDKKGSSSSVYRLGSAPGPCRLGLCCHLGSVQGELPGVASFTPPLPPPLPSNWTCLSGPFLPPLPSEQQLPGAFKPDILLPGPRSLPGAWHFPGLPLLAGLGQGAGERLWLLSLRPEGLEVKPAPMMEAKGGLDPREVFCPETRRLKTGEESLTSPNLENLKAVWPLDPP
Outline: as §1

ETS2 = molecular target: T3, ETS2 (Homo sapiens, UniProt P15036 1-469)
T3 sequence: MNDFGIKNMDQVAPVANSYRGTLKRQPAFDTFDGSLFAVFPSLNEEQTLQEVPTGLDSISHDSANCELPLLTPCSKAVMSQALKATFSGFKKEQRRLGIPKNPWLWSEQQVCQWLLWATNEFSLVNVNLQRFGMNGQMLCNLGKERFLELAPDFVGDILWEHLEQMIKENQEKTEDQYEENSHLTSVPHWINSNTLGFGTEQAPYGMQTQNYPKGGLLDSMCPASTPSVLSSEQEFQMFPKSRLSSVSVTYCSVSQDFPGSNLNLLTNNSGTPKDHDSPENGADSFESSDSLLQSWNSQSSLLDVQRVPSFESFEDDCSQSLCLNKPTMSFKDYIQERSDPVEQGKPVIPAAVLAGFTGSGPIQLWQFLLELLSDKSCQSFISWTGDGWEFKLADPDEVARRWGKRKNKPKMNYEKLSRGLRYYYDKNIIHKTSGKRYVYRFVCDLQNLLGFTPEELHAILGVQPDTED
Outline: as §1

SPDEF = molecular target: T4, SPDEF (Homo sapiens, UniProt O95238 1-335)
T4 sequence: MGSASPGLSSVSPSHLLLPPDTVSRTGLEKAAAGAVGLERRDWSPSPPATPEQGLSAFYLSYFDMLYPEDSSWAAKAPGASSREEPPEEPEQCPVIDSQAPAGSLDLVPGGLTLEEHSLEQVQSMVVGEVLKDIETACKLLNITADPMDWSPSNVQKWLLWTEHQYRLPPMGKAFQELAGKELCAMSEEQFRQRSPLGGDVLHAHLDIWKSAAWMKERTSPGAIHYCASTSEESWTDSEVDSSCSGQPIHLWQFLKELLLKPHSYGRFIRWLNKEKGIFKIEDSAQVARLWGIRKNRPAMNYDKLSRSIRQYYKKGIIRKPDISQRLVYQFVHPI
Outline: as §1

ETV7 = molecular target: T5, ETV7 (Homo sapiens, UniProt Q9Y603 1-341)
T5 sequence: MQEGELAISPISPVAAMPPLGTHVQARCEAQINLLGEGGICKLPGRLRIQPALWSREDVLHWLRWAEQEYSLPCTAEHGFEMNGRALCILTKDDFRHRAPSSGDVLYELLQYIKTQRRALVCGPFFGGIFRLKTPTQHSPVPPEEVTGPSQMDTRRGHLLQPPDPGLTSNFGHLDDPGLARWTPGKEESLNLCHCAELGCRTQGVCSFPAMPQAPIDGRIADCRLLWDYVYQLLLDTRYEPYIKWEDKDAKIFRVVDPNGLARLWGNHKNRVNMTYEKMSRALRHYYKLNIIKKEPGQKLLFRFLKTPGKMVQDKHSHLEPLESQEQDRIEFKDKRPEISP
Outline: as §1

ELF5 = molecular target: T6, ELF5 (Homo sapiens, UniProt Q9UKW6-2 1-255)
T6 sequence: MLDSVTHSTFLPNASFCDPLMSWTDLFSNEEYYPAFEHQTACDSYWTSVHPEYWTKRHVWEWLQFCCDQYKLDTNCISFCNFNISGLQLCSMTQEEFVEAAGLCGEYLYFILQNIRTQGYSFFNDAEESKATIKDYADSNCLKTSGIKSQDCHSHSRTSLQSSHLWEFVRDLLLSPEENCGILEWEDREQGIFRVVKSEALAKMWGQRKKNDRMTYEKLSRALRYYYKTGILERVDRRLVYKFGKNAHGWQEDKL
Outline: as §1

ETV3 = molecular target: T7, ETV3 (Homo sapiens, UniProt P41162-2 1-143)
T7 sequence: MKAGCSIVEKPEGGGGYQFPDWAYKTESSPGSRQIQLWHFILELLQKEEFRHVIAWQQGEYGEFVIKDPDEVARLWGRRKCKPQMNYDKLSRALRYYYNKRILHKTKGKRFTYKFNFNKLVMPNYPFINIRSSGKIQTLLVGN
Outline: as §1

ETV6 = ETV6 (Homo sapiens, UniProt P41212 1-452)
Outline: as §1

Sequence of ETV6 (P41212 whole entry): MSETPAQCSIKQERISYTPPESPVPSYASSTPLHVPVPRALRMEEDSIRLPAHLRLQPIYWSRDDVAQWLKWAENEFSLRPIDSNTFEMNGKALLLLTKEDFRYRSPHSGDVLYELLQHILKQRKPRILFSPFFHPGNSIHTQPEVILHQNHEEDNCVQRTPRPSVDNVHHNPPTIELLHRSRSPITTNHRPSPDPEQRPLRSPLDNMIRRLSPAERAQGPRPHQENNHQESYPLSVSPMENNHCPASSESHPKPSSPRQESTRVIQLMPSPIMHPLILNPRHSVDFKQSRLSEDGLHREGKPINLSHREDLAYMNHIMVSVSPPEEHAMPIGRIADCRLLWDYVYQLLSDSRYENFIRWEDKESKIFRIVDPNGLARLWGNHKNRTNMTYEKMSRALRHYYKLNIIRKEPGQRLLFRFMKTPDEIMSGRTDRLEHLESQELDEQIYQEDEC

| Sequence | binding signal (ERF) | binding signal (ETV3L) | binding signal (ETS2) | binding signal (SPDEF) | binding signal (ETV7) | binding signal (ELF5) | binding signal (ETV3) | binding signal (ETV6) |
| --- | --- | --- | --- | --- | --- | --- | --- | --- |
| GTAATT | 1.12 fold enrichment (6-mer frequency, TF over GST control) | 1.21 fold enrichment (6-mer frequency, TF over GST control) | 1.28 fold enrichment (6-mer frequency, TF over GST control) | 1.19 fold enrichment (6-mer frequency, TF over GST control) | 1.3 fold enrichment (6-mer frequency, TF over GST control) | 1.28 fold enrichment (6-mer frequency, TF over GST control) | 1.18 fold enrichment (6-mer frequency, TF over GST control) | 1.3 fold enrichment (6-mer frequency, TF over GST control) |
| TGATAT | 1.02 fold enrichment (6-mer frequency, TF over GST control) | 1.09 fold enrichment (6-mer frequency, TF over GST control) | 1.12 fold enrichment (6-mer frequency, TF over GST control) | 1.18 fold enrichment (6-mer frequency, TF over GST control) | 1.03 fold enrichment (6-mer frequency, TF over GST control) | 1.09 fold enrichment (6-mer frequency, TF over GST control) | 1.15 fold enrichment (6-mer frequency, TF over GST control) | 1.06 fold enrichment (6-mer frequency, TF over GST control) |
| TTATTC | 1.45 fold enrichment (6-mer frequency, TF over GST control) | 1.47 fold enrichment (6-mer frequency, TF over GST control) | 1.37 fold enrichment (6-mer frequency, TF over GST control) | 1.41 fold enrichment (6-mer frequency, TF over GST control) | 1.43 fold enrichment (6-mer frequency, TF over GST control) | 1.34 fold enrichment (6-mer frequency, TF over GST control) | 1.29 fold enrichment (6-mer frequency, TF over GST control) | 1.32 fold enrichment (6-mer frequency, TF over GST control) |
| ATCCCG | 1.4 fold enrichment (6-mer frequency, TF over GST control) | 1.33 fold enrichment (6-mer frequency, TF over GST control) | 1.44 fold enrichment (6-mer frequency, TF over GST control) | 1.71 fold enrichment (6-mer frequency, TF over GST control) | 1.27 fold enrichment (6-mer frequency, TF over GST control) | 1.7 fold enrichment (6-mer frequency, TF over GST control) | 1.41 fold enrichment (6-mer frequency, TF over GST control) | 1.52 fold enrichment (6-mer frequency, TF over GST control) |
| CACTCG | 1.1 fold enrichment (6-mer frequency, TF over GST control) | 1.11 fold enrichment (6-mer frequency, TF over GST control) | 1.22 fold enrichment (6-mer frequency, TF over GST control) | 1.04 fold enrichment (6-mer frequency, TF over GST control) | 1.13 fold enrichment (6-mer frequency, TF over GST control) | 1.05 fold enrichment (6-mer frequency, TF over GST control) | 1.09 fold enrichment (6-mer frequency, TF over GST control) | 1.1 fold enrichment (6-mer frequency, TF over GST control) |
| TTCATC | 1.21 fold enrichment (6-mer frequency, TF over GST control) | 1.24 fold enrichment (6-mer frequency, TF over GST control) | 1.17 fold enrichment (6-mer frequency, TF over GST control) | 1.36 fold enrichment (6-mer frequency, TF over GST control) | 1.25 fold enrichment (6-mer frequency, TF over GST control) | 1.23 fold enrichment (6-mer frequency, TF over GST control) | 1.26 fold enrichment (6-mer frequency, TF over GST control) | 1.23 fold enrichment (6-mer frequency, TF over GST control) |
| CCAACA | 1.05 fold enrichment (6-mer frequency, TF over GST control) | 1.01 fold enrichment (6-mer frequency, TF over GST control) | 1.03 fold enrichment (6-mer frequency, TF over GST control) | 1.06 fold enrichment (6-mer frequency, TF over GST control) | 1.05 fold enrichment (6-mer frequency, TF over GST control) | 1.01 fold enrichment (6-mer frequency, TF over GST control) | 1.1 fold enrichment (6-mer frequency, TF over GST control) |  |
| CTATGT | 1.08 fold enrichment (6-mer frequency, TF over GST control) | 1.06 fold enrichment (6-mer frequency, TF over GST control) | 1.16 fold enrichment (6-mer frequency, TF over GST control) | 1.12 fold enrichment (6-mer frequency, TF over GST control) | 1.3 fold enrichment (6-mer frequency, TF over GST control) | 1.1 fold enrichment (6-mer frequency, TF over GST control) | 1.15 fold enrichment (6-mer frequency, TF over GST control) |  |
